Results with a measured potency or affinity are listed apart. Calls of active or inactive are those of the source. How the calls were made is not given here.
Test: V-ATPase regulators, yeast pH concentration series – S. cerevisiae, pHLuorin, cherry pick 1, dose response (AID 588596)
Settings: S. cerevisiae pHLuorin vacuolar pH fluorescence; series mostly up to 33.1 µM; response, % activation: at the top concentration

response, % activation, inactive:
O=C(CCSC1=NCCCN1)c1ccc(F)cc1 12.9%
CCOC(=O)Cn1c(=O)c(-c2cc(Br)ccc2N)nc2ccccc21 14.8%
O=C(N1CCCC1)C12CCC3CC(CC(C3)C1)C2 -5%
Cc1cccc(N=Cc2[nH]c3ccc(Br)c(Cl)c3c2O)c1 -0.84%
